A short description of assay [1]: antimalarial activity against Dd2 strain (AID 2302;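 active = growth inhibition above 50% at the single 2 µM test dose, taken to imply half-maximal potency below 2 µM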;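 note: 0% = DMSO untreated growth and 100% = chloroquine plus artemisinin killed control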). The following applies: P. falciparum Dd2 in RBCs, LDH growth readout, 72 h; at 2 µM; active compounds read high.
Assay [2] is described as follows: HepG2 cytotoxicity, primary screen, cytotoxicity control for P. falciparum antimalarial project, cell-based, ATP luminescence (AID 2303;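 active = inhibition above 50%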;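 note: 0% = DMSO wells and 100% = digitonin-killed cells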). The following applies: HepG2 viability, 24-48 h, at 10 µM, active compounds read high.
Assay [3] addresses L-lactate dehydrogenase (Plasmodium falciparum (isolate CDC / Honduras)) (UniProt Q27743). Kind of assay: PfLDH activity inhibition – cell lysate, 3D7 strain, counter-screen for P. falciparum growth inhibition project (AID 2304).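 Note: 0% = vehicle and 100% = reference inhibitor.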 The following applies: P. falciparum 3D7 crude extract, LDH APAD/NBT absorbance; at 2 µM; active compounds read high. In general terms: A counterscreen serves to expose hits that act by an unwanted route or on another target.

The nature of assay [4]: inhibition of 3D7 malaria parasite growth – strain 3D7 (AID 2306).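 Note: 0% = DMSO wells and 100% = chloroquine plus artemisinin control wells.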 The following applies: P. falciparum 3D7 erythrocytic growth, LDH absorbance, 72 h; at 2 µM; active compounds read high.
In assay [5] the target is Calcium-dependent protein kinase 1 (Plasmodium falciparum (isolate 3D7)) (UniProt P62344). Kind of assay: PfCDPK1 kinase inhibitors, biochemical, TCAMS library (AID 1159585; cut-off not given, nearly all actives have IC50 up to about 0.98 µM;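 note: inhibitors leave more ATP so luminescence rises with inhibition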). The following applies: recombinant PfCDPK1, Kinase-Glo ATP depletion luminescence.
Assay [6] has as its target Plasmodium falciparum protein kinase 6 (PK6, PF3D7_1337100) (UniProt Q8IDW1). Put plainly: PfPK6 kinase inhibitors, biochemical, TCAMS library (AID 1159586). The following applies: recombinant PfPK6, Kinase-Glo ATP depletion luminescence. In general terms: Kinase-Glo reads ATP consumption through a luciferase reaction.
The target in assay [7] is Protein kinase 7 (PK7), Plasmodium falciparum 3D7 (PF3D7_0213400) (UniProt Q7YTF7). Put plainly: inhibition of Plasmodium PK7 catalytic activity – biochemical, TCAMS antimalarial set, Kinase-Glo luminescence (AID 1159587). The following applies: recombinant PfPK7, Kinase-Glo ATP depletion luminescence.
Assay [8] has as its target Calcium-dependent protein kinase 4 (Plasmodium falciparum (isolate 3D7)) (UniProt Q8IBS5). Kind of assay: PfCDPK4 kinase inhibitors, biochemical, TCAMS library (AID 1159588; cut-off not given, nearly all actives have IC50 up to about 0.91 µM). The following applies: recombinant PfCDPK4, Kinase-Glo ATP depletion luminescence.

SMILES strings stand for the structures. Unmarked numbers belong to inactive results. For some assays here: Potency and affinity values are given separately. Active and inactive are the calls of the source. Unless noted, the rule behind the calls is not given here.

Plasmodium falciparum protein kinase 6 (PK6, PF3D7_1337100), sequence (Q8IDW1 1-305): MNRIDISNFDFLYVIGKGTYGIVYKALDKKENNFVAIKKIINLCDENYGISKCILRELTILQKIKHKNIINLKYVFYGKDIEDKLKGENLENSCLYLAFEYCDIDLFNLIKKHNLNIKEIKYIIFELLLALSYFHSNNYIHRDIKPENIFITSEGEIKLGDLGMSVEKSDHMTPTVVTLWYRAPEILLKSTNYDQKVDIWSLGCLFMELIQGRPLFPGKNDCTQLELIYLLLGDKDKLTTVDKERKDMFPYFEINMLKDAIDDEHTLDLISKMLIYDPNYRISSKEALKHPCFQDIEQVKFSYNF
Calcium-dependent protein kinase 4 (Plasmodium falciparum (isolate 3D7)), sequence (Q8IBS5 whole entry, looked up): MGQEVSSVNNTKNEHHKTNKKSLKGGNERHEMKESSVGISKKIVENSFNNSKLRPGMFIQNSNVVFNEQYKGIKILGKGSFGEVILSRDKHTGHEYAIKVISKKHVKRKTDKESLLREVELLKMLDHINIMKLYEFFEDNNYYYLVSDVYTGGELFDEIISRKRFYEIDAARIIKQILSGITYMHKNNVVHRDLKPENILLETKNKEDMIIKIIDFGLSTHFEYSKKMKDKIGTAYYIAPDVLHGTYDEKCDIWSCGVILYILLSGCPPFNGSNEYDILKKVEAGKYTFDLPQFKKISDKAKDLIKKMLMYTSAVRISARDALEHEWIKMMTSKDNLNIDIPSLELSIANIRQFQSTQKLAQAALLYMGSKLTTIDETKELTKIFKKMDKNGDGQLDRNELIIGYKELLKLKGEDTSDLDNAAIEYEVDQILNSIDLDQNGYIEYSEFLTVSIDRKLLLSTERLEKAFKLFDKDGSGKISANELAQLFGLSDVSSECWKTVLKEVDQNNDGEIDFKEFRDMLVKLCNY
Calcium-dependent protein kinase 1 (Plasmodium falciparum (isolate 3D7)), sequence (P62344 whole entry, looked up): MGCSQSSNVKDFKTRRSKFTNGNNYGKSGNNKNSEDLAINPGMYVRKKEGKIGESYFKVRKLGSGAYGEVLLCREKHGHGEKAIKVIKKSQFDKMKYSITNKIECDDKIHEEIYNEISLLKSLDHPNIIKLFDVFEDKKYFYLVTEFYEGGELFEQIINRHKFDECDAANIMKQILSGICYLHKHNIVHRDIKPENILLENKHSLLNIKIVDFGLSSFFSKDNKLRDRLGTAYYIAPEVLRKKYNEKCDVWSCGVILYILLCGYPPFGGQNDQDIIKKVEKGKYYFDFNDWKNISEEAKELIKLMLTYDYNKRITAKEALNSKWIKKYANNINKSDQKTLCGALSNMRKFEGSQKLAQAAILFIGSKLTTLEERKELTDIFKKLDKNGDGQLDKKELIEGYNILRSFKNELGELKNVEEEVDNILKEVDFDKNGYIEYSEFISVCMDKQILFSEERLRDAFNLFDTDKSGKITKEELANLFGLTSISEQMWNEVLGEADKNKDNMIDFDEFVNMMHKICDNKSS
L-lactate dehydrogenase (Plasmodium falciparum (isolate CDC / Honduras)), sequence (Q27743 whole entry, looked up): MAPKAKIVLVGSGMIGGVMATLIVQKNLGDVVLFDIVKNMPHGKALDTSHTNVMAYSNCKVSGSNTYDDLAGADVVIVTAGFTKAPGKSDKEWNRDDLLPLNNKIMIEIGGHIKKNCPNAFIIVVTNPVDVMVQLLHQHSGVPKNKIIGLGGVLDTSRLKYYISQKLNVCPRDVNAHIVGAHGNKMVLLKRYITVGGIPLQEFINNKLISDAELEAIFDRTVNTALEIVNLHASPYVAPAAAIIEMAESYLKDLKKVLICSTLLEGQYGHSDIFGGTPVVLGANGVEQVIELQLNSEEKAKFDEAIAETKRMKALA
Protein kinase 7 (PK7), Plasmodium falciparum 3D7 (PF3D7_0213400), sequence (Q7YTF7 1-343): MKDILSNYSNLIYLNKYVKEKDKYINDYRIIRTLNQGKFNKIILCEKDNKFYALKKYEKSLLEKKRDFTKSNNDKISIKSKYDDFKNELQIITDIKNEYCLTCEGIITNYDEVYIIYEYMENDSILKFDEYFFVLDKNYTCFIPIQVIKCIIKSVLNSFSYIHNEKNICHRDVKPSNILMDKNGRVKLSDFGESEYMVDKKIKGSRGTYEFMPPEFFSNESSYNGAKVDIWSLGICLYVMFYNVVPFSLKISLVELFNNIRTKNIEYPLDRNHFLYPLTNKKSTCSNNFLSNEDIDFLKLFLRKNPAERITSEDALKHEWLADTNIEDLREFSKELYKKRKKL

In the case of `Oc1ccc(CN2CCC(NCc3cccc4ccccc34)CC2)cc1`, the results for the growth inhibition in assay [1] and in assay [4] were 8% and 97% (active), respectively. The figures for the inhibition in assay [2] and in assay [3] were 8% and -3%, respectively. The result in assay [5], in assay [6], in assay [7] and in assay [8] was inactive.

Regarding `O=C(NCC1CCC(CNCCCc2ccccc2)CC1)c1cc(Cl)cc(Cl)c1` (configuration not stated), the growth inhibition in assay [1] was 13%; in assay [4], 89% (active). In addition, the figures for the inhibition in assay [2] and in assay [3] were 58% (active) and -1%, respectively. In addition, the outcome in assay [5], in assay [6], in assay [7] and in assay [8] was inactive.

With `CC(Cc1ccc(OCCN2CCN(c3cccc(C(F)(F)F)c3)CC2)cc1)NCC(O)c1cccc(C(F)(F)F)c1` (configuration not stated), the growth inhibition in assay [1] is 91% (active); in assay [4], 97% (active). Also, the results for the inhibition in assay [2] and in assay [3] were 11% and 0%, respectively. Further, the outcome in assay [5], in assay [6], in assay [7] and in assay [8] was inactive.

With `O=C(/C=C/c1ccc(Cl)c(Cl)c1)NCCCCCN1CCCC(CNS(=O)(=O)c2cccc(C(F)(F)F)c2)C1` (configuration not stated), the growth inhibition in assay [1] is 0%; in assay [4], 92% (active). Besides, the inhibition (as a rule, the relative decrease from the control value, in per cent) in assay [2] was 73% (active); in assay [3], 5%. In addition, the result in assay [5], in assay [6], in assay [7] and in assay [8] was inactive.

Consider `N/C(=N/C(=NCCCCCCN=C(/N=C(/N)Nc1ccc(Cl)cc1)N1CCOCC1)N1CCOCC1)Nc1ccc(Cl)cc1`, for which the growth inhibition in assay [1] is 91% (active); in assay [4], 93% (active). Further, the inhibition in assay [2] is -11%; in assay [3], 2%. The outcome in assay [5], in assay [6], in assay [7] and in assay [8] was inactive.

Consider `O=C(Nc1ccc(Cl)cc1)Nc1cccc(-c2cccc(-c3nc4ccc(F)cc4[nH]3)c2)c1`, for which the growth inhibition in assay [1] was 84% (active); in assay [4], 100% (active). The inhibition is 79% (active) in assay [2] and -2% in assay [3]. Further, the outcome in assay [5], in assay [6], in assay [7] and in assay [8] was inactive.

For `CC(C)(C)C(C)(C)Cc1ccc(O)c(CN2CCN(c3ccccc3)CC2)c1`, the growth inhibition was 98% (active) in assay [1] and 99% (active) in assay [4]. The inhibition was 6% in assay [2] and 0% in assay [3]. For the same molecule, the outcome in assay [5], in assay [6], in assay [7] and in assay [8] was inactive.

As to `O=S(=O)(c1ccccc1OC(F)(F)F)C1C[C@H]2CC[C@@H](C1)N2S(=O)(=O)c1cccc(C(F)(F)F)c1` (some centres not stated), the growth inhibition in assay [1] and in assay [4] was 99% (active) in each case. The inhibition in assay [2] is 5%; in assay [3], 2%. For the same molecule, the result in assay [5], in assay [6], in assay [7] and in assay [8] was inactive.

For the molecule `NC(=O)C1CCN(Cc2cccc(-c3cccc(-c4nc5ccc(C(F)(F)F)cc5[nH]4)c3)c2)CC1`, the growth inhibition in assay [1] and in assay [4] was 100% (active) each time. The inhibition in assay [2] was 16%; in assay [3], 3%. Also, the outcome in assay [5], in assay [6], in assay [7] and in assay [8] was inactive.

For `COc1cccc2c(NN=Cc3ccccc3[N+](=O)[O-])cc(C)nc12`, the growth inhibition was 32% in assay [1] and 99% (active) in assay [4]. The inhibition in assay [2] was -6%; in assay [3], -5%. In addition, the outcome in assay [5], in assay [6], in assay [7] and in assay [8] was inactive.

As for `O=C(NCCc1ccc(Cl)c(Cl)c1)C1CCCN(C(=O)c2ccc(O)c(-c3ccc(Cl)c(Cl)c3)c2)C1` (configuration not stated), the growth inhibition was 65% (active) in assay [1] and 96% (active) in assay [4]. Moreover, the inhibition was -9% in assay [2] and -3% in assay [3]. Besides, the result in assay [5], in assay [6], in assay [7] and in assay [8] was inactive.

With `Cc1c(N=O)cc(C(C)(C)C)c(O)c1C(=O)Nc1ccc([N+](=O)[O-])cc1Cl`, the figures for the growth inhibition in assay [1] and in assay [4] were 98% (active) and 100% (active), respectively. The results for the inhibition in assay [2] and in assay [3] were 72% (active) and 1%, respectively. In addition, the result in assay [5], in assay [6], in assay [7] and in assay [8] was inactive.

As to `Cc1ccc(NC(=O)c2ccc(CN3CCCN(CCC(C)C)CC3)cc2)cc1F`, the growth inhibition in assay [1] was 31%; in assay [4], 91% (active). Also, the inhibition was 40% in assay [2] and 1% in assay [3]. Besides, the outcome in assay [5], in assay [6], in assay [7] and in assay [8] was inactive.

For `NC(=O)c1ccccc1OCC(=O)Nc1cccc(-c2ccc(-c3nc4ccccc4[nH]3)cc2)c1`, the growth inhibition was 46% in assay [1] and 95% (active) in assay [4]. The values for the inhibition in assay [2] and in assay [3] were 66% (active) and 4%, respectively. For the same molecule, the result in assay [5], in assay [6], in assay [7] and in assay [8] was inactive.

In the case of `CN(C)CCNCc1ccc(-c2ccc(-c3nc4ccccc4[nH]3)s2)cc1`, the growth inhibition in assay [1] was 100% (active); in assay [4], 101% (active). Also, the inhibition in assay [2] is -2%; in assay [3], 1%. For the same molecule, the result in assay [5], in assay [6], in assay [7] and in assay [8] was inactive.

For the molecule `COc1ccc2nccc([C@@H](O)CN3CCC(NS(=O)(=O)c4cc5c(cc4Cl)SCC(=O)N5)CC3)c2c1`, the growth inhibition was 0% in assay [1] and 88% (active) in assay [4]. The inhibition was 5% in assay [2] and 0% in assay [3]. The result in assay [5], in assay [6], in assay [7] and in assay [8] was inactive.

With `COc1ccc(-c2cccc(NC(=O)c3ccc(C#N)cc3)c2)cc1CN1CCCC1`, the growth inhibition in assay [1] is 15%; in assay [4] it was 98% (active). In addition, the inhibition is 30% in assay [2] and -5% in assay [3]. Besides, the outcome in assay [5], in assay [6], in assay [7] and in assay [8] was inactive.

As for `CC(=O)Nc1cc(C(=O)Nc2ccc(C3=NCCN3)cc2)ccc1C(=O)Nc1ccc(C2=NCCN2)cc1`, the figures for the growth inhibition in assay [1] and in assay [4] were 92% (active) and 96% (active), respectively. In addition, the values for the inhibition in assay [2] and in assay [3] were 12% and -3%, respectively. In addition, the result in assay [5], in assay [6], in assay [7] and in assay [8] was inactive.

As to `COc1ccc(S(=O)(=O)N2CCCc3ccc(Br)cc32)cc1N1CCN(C(=O)C(Cl)(Cl)Cl)CC1`, the growth inhibition is 93% (active) in assay [1] and 97% (active) in assay [4]. In addition, the inhibition in assay [2] is 23%; in assay [3], 2%. The outcome in assay [5], in assay [6], in assay [7] and in assay [8] was inactive.

The values above are taken from PubChem BioAssay.
